According to PubChem BioAssay (NCI):
About 79,000 compounds went through this panel and 15% of them were active in at least one assay; those are over-represented in the sample as a whole. No stated cut-off is given here; in the data, active means growth inhibition above about 70%; inactive means the rest.

Tests used:
[1] = NCI Yeast Anticancer Drug Screen. Data for the rad50 strain (AID 155);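 further: 0% = growth of vehicle-only cultures of the same strain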; details: S. cerevisiae rad50 strain growth inhibition; at 50.0 µM; active compounds read high
Method in brief: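 Yeast carrying a defined DNA repair defect were exposed to test compounds, and growth was compared with vehicle-treated controls to give percent inhibition.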

[2] = NCI Yeast Anticancer Drug Screen. Data for the mec2-1 strain (AID 157); details: S. cerevisiae mec2-1 strain, at 50.0 µM, active compounds read high
Method in brief: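 Strain: mec2-1 (DNA repair/cell cycle alteration). Compound exposure, then growth measured; inhibition expressed relative to vehicle.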

[3] = NCI Yeast Anticancer Drug Screen. Data for the sgs1 mgt1 strain (AID 161);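 further: 0% = growth of cultures given vehicle only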; details: S. cerevisiae sgs1 mgt1 strain, at 50.0 µM, active compounds read high
Method in brief: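 Test agents were incubated with a DNA-repair-mutant yeast strain. Growth was then read and compared against vehicle-treated controls.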

[4] = NCI Yeast Anticancer Drug Screen. Data for the cln2 rad14 strain (AID 165);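 further: 0% = growth equal to vehicle treated cultures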; details: S. cerevisiae cln2 rad14 strain, at 50.0 µM, active compounds read high
Method in brief: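 Compounds are applied to the cln2 rad14 yeast strain, and growth is then compared with that of vehicle-treated cultures to give inhibition.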

[5] = NCI Yeast Anticancer Drug Screen. Data for the bub3 strain (AID 167); details: S. cerevisiae bub3 mutant strain, at 50.0 µM, active compounds read high
Method in brief: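 Compounds were applied to a genetically altered yeast strain carrying a cell-cycle control defect. Growth inhibition was scored against vehicle-treated controls.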

[6] = NCI Yeast Anticancer Drug Screen. Data for the mlh1 rad18 strain (AID 175); details: S. cerevisiae mlh1 rad18 strain growth inhibition; at 50.0 µM; active compounds read high
Method in brief: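 Read-out is yeast growth inhibition, calculated against vehicle-only controls. The compound was applied to a strain engineered with DNA damage repair alterations.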

Measured: growth inhibition

Cc1ccsc1/C=N/Nc1nc2ccccc2s1
inactive: [1] 1.7% | [2] -1.5% | [3] 13.7% | [4] 9.2% | [5] -2.15% | [6] 11.3%

CCCCC1(CCO)C(=O)N=C(N)NC1=O (stereo unspecified)
inactive: [1] -15% | [2] -3.85% | [3] -8.05% | [4] -22.9% | [5] -5.6% | [6] -15.8%

CCO/C=C1/N=C(c2ccccc2Cl)OC1=O
inactive: [1] 10.2% | [2] 5.25% | [3] -1.05% | [4] -30.1% | [5] -17.1% | [6] 14.3%

Fc1ccccc1C(Nc1nc2ccccc2s1)Nc1nc2ccccc2s1
inactive: [1] 13.4% | [2] 6.05% | [3] -7.3% | [4] -0.3% | [5] -3.15% | [6] 1.35%

NC(=O)C1C[C@@H](O)CN1C(=O)c1ccc2c(c1)OCO2 (stereo partly specified)
inactive: [1] -11.6% | [2] -9.8% | [3] -24.6% | [4] 6.5% | [5] 3.05% | [6] 1.25%

Cn1c(=O)n2c(-c3ccccc3)c(-c3ccccc3)n2c1=O
inactive: [1] 6.85% | [2] -19.6% | [3] -23.8% | [4] 0.5% | [5] -25.9% | [6] -28.9%

NC(Cc1cc(I)c(O)c(I)c1)C(=O)O (stereo unspecified)
inactive: [1] -0.95% | [2] -6.05% | [3] -12.6% | [4] 8.2% | [5] 8.3% | [6] 1.35%

NNC(=O)COc1ccc(Br)cc1Br
inactive: [1] 33.2% | [2] 4.25% | [3] -5.15% | [4] 26.4% | [5] 3.8% | [6] -1.25%

NC(=O)Cc1c[nH]c2ccc(Br)cc12
inactive: [1] -24.1% | [2] -53.8% | [3] -8.4% | [4] 11.4% | [5] -20.7% | [6] -13.2%

O=C1CSC2=NC3=C(CSC/C3=C\c3ccccc3)C(c3ccccc3)N12 (stereo unspecified)
inactive: [1] 14.4% | [2] 11.5% | [3] 21.2% | [4] 35.8% | [5] 21% | [6] -25.6%

O=C1CC2C1C1C=CC2n2c(=O)n(-c3ccccc3)c(=O)n21 (stereo unspecified)
inactive: [1] -11.6% | [2] 9.05% | [3] 13.5% | [4] 6% | [5] 2.2% | [6] 15.4%

Cc1ccc(Cl)cc1NC(=O)Nc1cccc(C(F)(F)F)c1
inactive: [1] 3.3% | [2] 25.5% | [3] 14.2% | [4] -5.4% | [5] 37.1% | [6] 8.95%

Brc1cccc(-c2nnc(-c3cccc4ccccc34)o2)c1
inactive: [1] 1% | [2] -11.2% | [3] 0.5% | [4] -39.2% | [5] 6.7% | [6] -8.55%

CCN(CC)CC(O)CN1CCCc2ccccc21 (stereo unspecified)
inactive: [1] -9.4% | [2] 1.5% | [3] 0.6% | [4] -5.4% | [5] 7.85% | [6] -13.4%

CC(=O)OCC(=O)[C@@]1(O)CC[C@H]2[C@@H]3C[C@H](C)C4=CC(=O)C=C[C@]4(C)[C@@]3(Br)[C@@H](O)C[C@@]21C
inactive: [1] 30.9% | [2] 7.75% | [3] 38.3% | [4] 35.9% | [5] 1.35% | [6] -9.1%

c1scc2c1COCCOCCOCCOCc1cscc1COCCOCCOCCOC2
inactive: [1] -20.2% | [2] -26.1% | [3] -38.4% | [4] 26.6% | [5] -30.4% | [6] -46.5%

NC(=O)c1n[nH]n(-c2ccccc2)c1=O
inactive: [1] -13.2% | [2] -5.35% | [3] -7.75% | [4] 0.15% | [5] -19.9% | [6] 3.85%

Nc1cnc2ccccc2c1
inactive: [1] 10.2% | [2] 1.25% | [3] -8.45% | [4] -46.5% | [5] 11.8% | [6] -4.1%

CC(=O)Nc1cccc(OCCOc2ccccc2[N+](=O)[O-])c1
inactive: [1] -0.6% | [2] -11.3% | [3] -8.65% | [4] 3.15% | [5] 4.7% | [6] 8.2%

C/C=C(\C)c1cc(=O)c2c(C)cc3c(c2o1)C(=O)c1c(OC)cccc1C3=O
inactive: [1] 14.2% | [2] -14.8% | [3] -1.05% | [4] -4.65% | [5] -6.95% | [6] 23.9%

O=C(NC(=S)Nc1ccc([N+](=O)[O-])cc1Cl)c1ccccc1F
inactive: [1] 14.2% | [2] 6.1% | [3] 20.1% | [4] 21.9% | [5] 24.1% | [6] 20.1%

CCCCCCC(Br)CCCC (stereo unspecified)
inactive: [1] 15.6% | [2] -8.85% | [3] 14% | [4] -15.2% | [5] -7.75% | [6] -4.9%

ONC1=Nc2cc(Cl)ccc2C(=S)N2CSCC12 (stereo unspecified)
inactive: [1] 1.55% | [2] 18.6% | [3] -0.25% | [4] 0.45% | [5] -9.8% | [6] 18.8%

c1cnc(NC(Nc2ncccn2)c2ccco2)nc1
inactive: [1] -6.5% | [2] -8.9% | [3] -5.55% | [4] -21.9% | [5] -12.2% | [6] -10.4%

CCCCOC(=O)CCc1nc2c([nH]1)c(=O)n(C)c(=O)n2C
inactive: [1] 15.8% | [2] 8.9% | [3] 9.5% | [4] 42.4% | [5] 9.65% | [6] -0.45%

Cc1ccc(S(=O)(=O)CCN2CCOCC2)cc1
inactive: [1] 15.3% | [2] -3.15% | [3] 5% | [4] -32.3% | [5] 5.85% | [6] 2.8%

CCOC(=O)C12CCC(C(=O)OCC)(CC13OCCO3)C1(C2)OCCO1
inactive: [1] 11.1% | [2] 9.95% | [3] 10% | [4] 5.55% | [5] 7.35% | [6] 15.9%

C/C(=C\C(=N\Nc1nc(C)cc(=O)[nH]1)c1ccccc1)c1ccccc1
inactive: [1] 12.4% | [2] -11.4% | [3] -8.75% | [4] 3.45% | [5] 6.8% | [6] -2.2%

COC(=O)c1ccc(CSc2ccccc2NC(=S)Nc2cccc(C(F)(F)F)c2)o1
inactive: [1] -3.65% | [2] -20.2% | [3] -1.15% | [4] 4.65% | [5] -18.4% | [6] -7.6%

C[s+]1c2ccccc2c2ccccc21
inactive: [1] -65.8% | [2] -46.4% | [3] -32.9% | [4] -22.6% | [5] -13.2% | [6] -49.8%

CN1CCC(n2[nH]c(-c3ccccc3)c(Cc3ccccc3)c2=O)CC1
inactive: [1] 3.3% | [2] -40.6% | [3] -13.3% | [4] 10.6% | [5] -15.1% | [6] 5.7%

Cc1cc2ccccc2n1CC(=O)N1CCCC1
inactive: [1] -14.8% | [2] -28.6% | [3] -23.6% | [4] 0.8% | [5] 15.9% | [6] -11.8%

O=C1NC(c2ccc(Cl)cc2)(c2ccc(Cl)cc2)C(=O)N1Cl
inactive: [1] -4.8% | [2] -1.6% | [3] 8.05% | [4] 16.9% | [5] 11.6% | [6] -16.4%

CC(C)CCC[C@@H](C)[C@H]1CC[C@H]2[C@@H]3C[C@@H](O)[C@@]4(O)C[C@@H](O)CC[C@]4(C)[C@H]3CC[C@]12C
inactive: [1] 27.6% | [2] 8.65% | [3] 14.1% | [4] -12.4% | [5] -7.25% | [6] 19.5%

CC(C)CNC(=O)/C=C/c1ccc2c(c1)OCO2
inactive: [1] 13.5% | [2] -19.1% | [3] -1.4% | [4] 3.4% | [5] 6.45% | [6] -15.1%

Cc1ccc(N=Nc2c(O)c(S(=O)(=O)O)cc3cc(S(=O)(=O)O)ccc23)c(C)c1
inactive: [1] 8.55% | [2] -19.6% | [3] -13.8% | [4] 6.3% | [5] -14% | [6] 2.55%

O=C(Nc1ccccc1Br)c1cccc([N+](=O)[O-])c1O
inactive: [1] 37.5% | [2] 35.2% | [3] 45.5% | [4] 38.2% | [5] 29.4% | [6] 37.1%

COC(=O)CCNC(C(=O)O)C(C)(C)SCCC(=O)OC (stereo unspecified)
inactive: [1] -18.6% | [2] -19.1% | [3] -7.9% | [4] 24.5% | [5] 24.5% | [6] -20.4%

Cc1ccc(C(=O)O)c(O)c1
inactive: [1] 11.7% | [2] -1.7% | [3] -14.8% | [4] -13.9% | [5] -26% | [6] -2.5%

O=c1[nH]cnc2nn(C3OC(CO)C(O)C3O)cc12 (stereo unspecified)
inactive: [1] -20.4% | [2] 12.9% | [3] -6.85% | [4] -5.65% | [5] 9.25% | [6] -18.9%

COc1cc(C(=O)O)c(I)c(OC)c1OC
inactive: [1] -10.9% | [2] -5.85% | [3] -6.25% | [4] -4.85% | [5] 3.6% | [6] -9.65%
